Among the data in PubChem BioAssay are outcome values, retold here.

SMILES strings stand for the structures. Entries with a potency or affinity are not part of this list. The source made the active and inactive calls. No cut-off is given here; in the data, nearly all actives have IC50 up to about 0.98 µM.

The target in the assay is Calcium-dependent protein kinase 1 (Plasmodium falciparum (isolate 3D7)) (UniProt P62344). The experiment in a line: PfCDPK1 kinase inhibitors, biochemical, TCAMS library (AID 1159585).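 Note: inhibitors leave more ATP so luminescence rises with inhibition.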 Particulars: recombinant PfCDPK1, Kinase-Glo ATP depletion luminescence. On the technique in general: Kinase-Glo reads ATP consumption through a luciferase reaction.
Sequence of Calcium-dependent protein kinase 1 (Plasmodium falciparum (isolate 3D7)) (P62344 whole entry, looked up): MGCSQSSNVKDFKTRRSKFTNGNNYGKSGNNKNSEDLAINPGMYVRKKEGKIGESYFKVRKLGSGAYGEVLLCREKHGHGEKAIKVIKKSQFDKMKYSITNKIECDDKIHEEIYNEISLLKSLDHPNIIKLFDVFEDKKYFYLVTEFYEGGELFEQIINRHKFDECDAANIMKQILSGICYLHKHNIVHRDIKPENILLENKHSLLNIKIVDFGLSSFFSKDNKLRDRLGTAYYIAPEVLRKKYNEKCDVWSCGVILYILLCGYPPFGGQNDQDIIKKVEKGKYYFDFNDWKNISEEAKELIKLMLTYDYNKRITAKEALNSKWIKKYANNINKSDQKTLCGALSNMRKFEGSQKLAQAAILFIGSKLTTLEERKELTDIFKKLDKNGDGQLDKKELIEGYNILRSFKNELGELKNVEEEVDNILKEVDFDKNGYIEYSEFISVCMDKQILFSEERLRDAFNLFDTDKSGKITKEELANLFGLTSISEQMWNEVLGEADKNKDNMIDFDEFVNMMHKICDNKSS
As to `CCN(CC)CCN(Cc1ccc(-c2ccc(C(F)(F)F)cc2)cc1)C(=O)Cn1cc(CCCCc2cccc(F)c2F)c(=O)c2ccccc21`, the result was inactive.

`O=c1c(NCCCN(Cc2ccc(F)cc2)c2ccccn2)c(NCc2cccnc2)c1=O`: the result was inactive.

In the case of `COc1ccc(-c2ccc(NC(=O)c3ccc(F)cc3)cc2)cc1CN1CCCN(C)CC1`, the result was inactive.

Regarding `O=C(Nc1cncc(NC(=O)c2ccc(Cl)c(Cl)c2)c1)c1ccc(Cl)c(Cl)c1`, the outcome was inactive.

As for `CCn1cnc2c(Nc3cccc([N+](=O)[O-])c3)nc(N3CCC(N4CCCCC4)CC3)nc21`, the result was inactive.

Regarding `NC1CCN(c2nc(NCCCc3ccc(O)cc3)nc(NCc3ccccc3-c3ccc(C(F)(F)F)cc3)n2)CC1`, the result was inactive.

For the compound `CC(C)CNC(=O)c1cncc(-c2cccc(CNC3Cc4ccccc4C3)c2)c1`, the outcome was inactive.

For `CC(C)COc1ccc(Cl)cc1Cc1nc(-c2nc3nc(N4CCN(C)CC4)ccc3[nH]2)cs1`, the outcome was inactive.

Regarding `COc1cc(OC)cc(C(=O)Nc2nc(-c3ccccn3)cs2)c1`, the result was inactive.

As for `O=C(Nc1ccccc1)Nc1ccc(-c2cccc(-c3nc4ccc(C(F)(F)F)cc4[nH]3)c2)cc1`, the result was inactive.

`CN(CCCCCN1CCC(NC(=O)Nc2ccc(Oc3ccccc3)cc2)C1)C(=O)/C=C/c1ccc(Cl)c(Cl)c1` (centres undefined): the outcome was inactive.

As for `CCCCNCc1ccc(-c2nc(CN(C(=O)Nc3cc([N+](=O)[O-])ccc3F)C3Cc4ccccc4C3)cs2)cc1`, the result was inactive.

On to `Cc1cc(NC(=O)Nc2ccc3nccc(N4CCN(C)CC4)c3c2)ccc1Br`, for which the result was inactive.

As for `CS(=O)(=O)c1cccc(-c2cnc(N)c3cc(-c4cccc(F)c4)ccc23)c1`, the outcome was inactive.
